Assay results from ChEMBL document CHEMBL1857833, “Screening and optimization of specific chemical series against human African Trypanosomiasis (HAT)”.
Values joined by “and” are separate entries in the source; they are usually repeats but may differ in a detail not shown here. Equal entries are not always repeated. In all, about 4,400 compounds went through this assay and about 390 (8.9%) showed an effect of 50% or more. The sample as a whole holds a higher share of strong results than the screen did.

test system: Trypanosoma brucei; assay: DNDI: Inhibition of Human African Trypanosomiasis, SBRI 427, in vitro at 2 ug.mL-1; assay type: functional

SMILES | % inhibition
O/N=C(\NC1CCCCC1)c1ccnc(Oc2ccc(F)c(F)c2)c1 | 99%
C=CCN(C)Cc1coc(-c2ccc(OC)cc2)n1 | 18%
Cc1cc(C)cc(CN/C(=N\O)c2cccnc2Oc2c(F)cccc2F)c1 | 100%
Cc1cccc(-c2nc(CN3CCN(c4ccc(F)cc4)CC3)co2)c1 | 18%
O/N=C(\NCc1c(F)cccc1F)c1cccnc1Oc1c(F)c(F)cc(F)c1F | 2%
Cc1ccccc1-c1nc(CN2CCN(c3cccc(C(F)(F)F)c3)CC2)co1 | 14%
CN(Cc1cccnc1)Cc1coc(-c2ccc(Cl)cc2Cl)n1 | 36%
COC[C@H]1CCCN1Cc1coc(-c2cccc(F)c2)n1 | 0%
CC(C)COc1ncccc1/C(=N/O)NC1CCCCC1 | 82%
O/N=C(\NCc1c(F)cccc1F)c1cccnc1OC1CCC1 | 10%
CCCCCC(C)NCc1coc(-c2ccccc2OCC)n1 (stereo not given) | 99%
Cc1ccc(/C(=N/O)N(C)Cc2ccco2)c(Oc2cccc3c2CCCC3)n1 | -8%
COc1cccc(-c2nc(CNCc3ccc(C(C)(C)C)cc3)co2)c1 | 5%
CCCCN(CC)Cc1coc(-c2cccc(OC)c2)n1 | -18%
COCCN(CCOC)Cc1coc(-c2cccc(C)c2)n1 | 13%
FC(F)(F)c1ccc(-c2nc(CN3CCN(c4ncccn4)CC3)co2)cc1 | 4%
CN1CCCC1CCNCc1coc(-c2cccs2)n1 (stereo not given) | -4%
Cc1ccccc1CN/C(=N\O)c1ccnc(Oc2cccc3cccnc23)c1 | 43%
Cc1ccc(/C(=N/O)NC(C)C)c(Oc2cccc3ccc(C)nc23)n1 | 31%
Cc1ccc(/C(=N/O)N2CCC(N(C)C)C2)c(Oc2ccc3ccccc3c2)n1 (stereo not given) | 20%
CCOc1ccc(Oc2cc(/C(N)=N/O)ccn2)cc1 | 7%
O/N=C(\NCC1CCCCC1)c1cccnc1Oc1ccc(Cl)cc1 | 98%

SMILES | % inhibition
Cc1ccc(/C(=N/O)NCC(C)C)c(Oc2cccc(F)c2)n1 | 79%
COc1ccc(Oc2ncccc2/C(=N/O)NCc2ccccc2F)cc1 | 70%
O/N=C(/c1ccnc(Oc2cccc3c2CCCC3)c1)N1CCSCC1 | 91%
CCOc1ccc(-c2nc(CNC(C)C3CCCCC3)co2)cc1 (stereo not given) | 87%
Cc1ccccc1-c1nc(CNC23C[C@H]4C[C@@H](C2)C[C@@H](C3)C4)co1 | 49%
COc1ccc(CN/C(=N\O)c2cccnc2Oc2ccccc2SC)cc1 | 16%
Cc1ccc(Oc2ccc(/C(=N/O)NCc3cccs3)cn2)c(C)c1 | 21%
CCC(NCc1coc(-c2ccc(OC)cc2)n1)c1ccccc1 (stereo not given) | 12% and 8%
COc1ccc(CN/C(=N\O)c2ccc(Oc3ccc(Cl)cc3)nc2)cc1 | 6%
CCN(CC)Cc1coc(-c2cccc(OC)c2)n1 | 11%
COc1ccc(Oc2cc(/C(=N/O)N3C(C)CCCC3C)ccn2)cc1 (stereo not given) | 10%
CC(NCc1coc(-c2cccc3ccccc23)n1)c1ccccc1 (stereo not given) | 26%
Cc1cc(C)cc(Oc2ccc(/C(=N/O)N3CCN(C4CCCC4)CC3)cn2)c1 | 0%
COc1cccc(-c2nc(CN(C)C(C)(C)C)co2)c1 | 31%
Cc1ccc(CN/C(=N\O)c2ccnc(Oc3cccc4c3CCCC4)c2)o1 | 40%
CC(CNCc1coc(-c2cccc3ccccc23)n1)c1ccccc1 (stereo not given) | 8%
O/N=C(\NCC1CCCCC1)c1ccnc(Oc2cccc3c2CCCC3)c1 | 96%
Cc1cn(Cc2coc(-c3ccc(C(F)(F)F)cc3)n2)c(C)n1 | 2%
CC(C)COc1ncccc1/C(=N/O)Nc1ccccc1 | 5%
Cc1ccc(-c2nc(CN(C)c3cccc(C)c3)co2)cc1 | 21%
CC1CCCC(NCc2coc(-c3cccc(F)c3)n2)C1C (stereo not given) | 10%
CN(/C(=N\O)c1ccc(Oc2ccc3oc4ccccc4c3c2)nc1)C1CCCCC1 | 22%

SMILES | % inhibition
Cc1ccc(/C(=N/O)N2c3ccccc3CCC2C)c(Oc2cccc(F)c2)n1 (stereo not given) | 34%
Cc1ccc(/C(=N/O)N(C)Cc2ccco2)c(Oc2cccc(F)c2)n1 | 22%
Cc1ccccc1-c1nc(CN(C)C2CCCCC2)co1 | 10%
CCN(/C(=N\O)c1ccc(C)nc1Oc1cccc(C(C)C)c1)C(C)C | -4%
CCOc1ccc(Oc2cc(/C(=N/O)NCc3ccccc3OC)ccn2)cc1 | 0%
CCOC(=O)C1CCCCN1Cc1coc(-c2ccccc2Br)n1 (stereo not given) | -3%
Cc1cccc(N2CCN(Cc3coc(-c4ccc(OC(F)(F)F)cc4)n3)CC2)c1C | -7%
CC1CCC(C)N1/C(=N\O)c1ccc(Oc2ccc3ccccc3c2)nc1 (stereo not given) | 99%
CCOc1ccccc1-c1nc(CNC(CC)COC)co1 (stereo not given) | 5%
CCOc1ccccc1-c1nc(CN(c2ccccc2)C2CCCCC2)co1 | -3%
O/N=C(\NCc1ccccc1)c1ccc(Oc2ccc(-n3ccnc3)cc2)nc1 | 16%
CC1CCCCC1NCc1coc(-c2ccccc2Cl)n1 (stereo not given) | -2%
CC(C)COc1ncccc1/C(=N/O)NC1CCC1 | 97%
CCOc1cccc(-c2nc(CNC(CC)c3ccccc3)co2)c1 (stereo not given) | 27%
CCC(C)(C)N/C(=N\O)c1ccnc(Oc2cccc3ccc(C)nc23)c1 | 51%
Fc1ccccc1-c1nc(CNc2ccccc2)co1 | 13%
O/N=C(\Nc1ccccc1)c1cccnc1OCc1ccccc1 | 77%
CC1CCCCN1CCCNCc1coc(-c2ccco2)n1 (stereo not given) | 23%
Clc1ccc(-c2nc(CNCCN3CCOCC3)co2)c(Cl)c1 | 0%
O/N=C(/c1ccc(Oc2cccc3cccnc23)nc1)n1ccnc1 | -3%
O/N=C(\NCc1cccs1)c1cccnc1OCC1CCCCC1 | -4%
COc1ccc(-c2nc(CNC34C[C@H]5C[C@@H](C3)C[C@@H](C4)C5)co2)cc1 | 3%

SMILES | % inhibition
Cc1ccc(-c2nc(CNC34C[C@H]5C[C@@H](C3)C[C@@H](C4)C5)co2)cc1 | 90%
Cc1cn(Cc2coc(-c3ccccc3Br)n2)c(C)n1 | 25%
O/N=C(/c1ccnc(Oc2cccc3ccccc23)c1)N1CCSC1 | 22%
Cc1ccc(-c2nc(CN3CCC(N4CCCCC4)CC3)co2)cc1 | 3%
COc1ccc(CNCc2coc(-c3ccc(F)cc3)n2)cc1 | -33%
CCCN(CC)Cc1coc(-c2cccc(OCC)c2)n1 | 20%
Cc1ccccc1-c1nc(CN(C)Cc2ccco2)co1 | 2%
COc1ccc(CN/C(=N\O)c2ccc(Oc3cccc(OC)c3)nc2)cc1 | 10%
CC(C)(C)CN/C(=N\O)c1ccc(Oc2ccc3oc4ccccc4c3c2)nc1 | 8%
CC(C)CN/C(=N\O)c1ccnc(Oc2ccc(Cl)cc2)c1 | 25%
CCOc1ccc(-c2nc(CN(C)c3ccccc3)co2)cc1 | -8%
COc1cc(C)ccc1Oc1nc(C)ccc1/C(=N/O)NCc1cc(F)cc(F)c1 | 98%
Cc1ccccc1-c1nc(CNCc2ccccc2C(F)(F)F)co1 | 7%
O/N=C(\NCc1ccccc1)c1ccc(Oc2cc(Cl)ccc2Cl)nc1 | 31%
Clc1ccc(-c2nc(CNC3CCN(Cc4ccccc4)C3)co2)c(Cl)c1 (stereo not given) | 18%
CCOc1ccccc1N(Cc1ccccc1)Cc1coc(-c2cccc(F)c2)n1 | 1%
Brc1ccc(-c2nc(CNCCN3CCOCC3)co2)cc1 | -53%
O/N=C(\NCc1c(F)cccc1F)c1ccnc(Oc2ccc(Cl)cc2)c1 | 12%
CCOc1ccccc1-c1nc(CNCc2ccc(C(F)(F)F)cc2)co1 | 6%
COc1ccc(Oc2nc(C)ccc2/C(N)=N/O)cc1 | 9%
CCOC(=O)N1CCN(Cc2coc(-c3ccccc3Cl)n2)CC1 | 8%
Cc1ccc(/C(=N/O)N2CCC(N(C)C)C2)c(Oc2cccnc2)n1 (stereo not given) | 7%

SMILES | % inhibition
CC1(C)Cc2cccc(Oc3ccc(/C(=N/O)NC4CCc5ccccc54)cn3)c2O1 (stereo not given) | 10%
CC(C)c1ccc(N/C(=N\O)c2cccnc2OCC(F)(F)F)cc1 | 1%
Fc1ccccc1-c1nc(CNCc2cccc3ccccc23)co1 | 24%
COC(=O)C1CCN(Cc2coc(-c3cccc(F)c3)n2)CC1 | 6%
CCC(C)(C)N/C(=N\O)c1cccnc1Oc1ccc(-n2cncn2)cc1 | 45%
Cc1ccc(Oc2nc(C)ccc2/C(=N/O)NC2CCCC2)cc1 | 97%
COC(CN(C)Cc1coc(-c2ccc(Br)cc2)n1)OC | 4%
Cc1cc(Oc2ccc(/C(=N/O)NCc3cc(F)cc(F)c3)cn2)cc(C(C)C)c1 | 17%
Cc1ccc(Oc2nc(C)ccc2/C(=N/O)NC2CCCCC2)c(C)c1 | 100%
CCCN(Cc1coc(-c2cccc(F)c2)n1)C(C)CC (stereo not given) | -4%
COCC(C)N/C(=N\O)c1cccnc1Oc1ccc(C(C)C)cc1 (stereo not given) | 99%
COc1ccccc1Oc1ncccc1/C(=N/O)NCc1ccco1 | 27%
CCc1ccc(Oc2ccc(/C(=N/O)N3CCOCC3)cn2)cc1 | 3%
COc1ccc(Oc2ncccc2/C(=N/O)NC2CCCC2)cc1 | 99%
Cc1ccc(/C(=N/O)N(C)Cc2ccco2)c(Oc2cccc(C(C)C)c2)n1 | 67%
CCOC(=O)C1CCCCN1Cc1coc(-c2cccc(OCC)c2)n1 (stereo not given) | 2%
CCOc1ccccc1-c1nc(CN(C)C(C)c2ccccc2)co1 (stereo not given) | 8% and 1%
Oc1ccc(-c2nc(CNCc3ccccc3C(F)(F)F)co2)cc1 | 18%
CC(C)(C)COc1ncccc1/C(=N/O)NCc1ccccc1 | 17%
COc1ccc(-c2nc(CNCc3c(OC)cccc3OC)co2)cc1 | 17%
COCC(C)N/C(=N\O)c1cccnc1Oc1ccc(C)c2c1CCC2 (stereo not given) | 12%
Cc1ccc(-c2nc(CN(c3ccccc3)C(C)C)co2)cc1 | 23%
